Assay results from the supplement of paper PMC8728848.
The entries come from a sample that favours the strongest signals as a whole.

What was measured:
Assay in all cases: glycan array binding signal (z-score within array); higher = stronger binding
Conditions in all cases: glycan notation: IUPAC condensed, linker removed
[1] = target: GlcNAc(b1-3)Gal(b1-4)GlcNAc(b1-3)Gal(b1-4)GlcNAc(b1-2)Man(a1-3)[GlcNAc(b1-3)Gal(b1-4)GlcNAc(b1-3)Gal(b1-4)GlcNAc(b1-2)Man(a1-6)]Man(b1-4)GlcNAc(b1-4)GlcNAc
In short: (§1)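 Arrays were curated from the Consortium for Functional Glycomics database, 3228 in total, and kept only where the protein sequence was available. Binding is expressed as a within-array Z-score. This score was averaged across arrays of the same protein sequence at different concentrations or buffers and across linkers, and negative values can be read as non-binding.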

[2] = target: GlcNAc(b1-3)Gal(b1-4)GlcNAc(b1-3)Gal(b1-4)GlcNAc(b1-2)[GlcNAc(b1-3)Gal(b1-4)GlcNAc(b1-3)Gal(b1-4)GlcNAc(b1-6)]Man(a1-6)[GlcNAc(b1-3)Gal(b1-4)GlcNAc(b1-3)Gal(b1-4)GlcNAc(b1-2)Man(a1-3)]Man(b1-4)GlcNAc(b1-4)[Fuc(a1-6)]GlcNAc
In short: as §1

[3] = target: GlcNAc(b1-4)GlcNAc(b1-4)GlcNAc
In short: as §1

[4] = target: GlcNAc6S(b1-3)Gal(b1-4)GlcNAc
In short: as §1

[5] = target: Man(a1-2)Man(a1-3)[Man(a1-6)]Man(a1-6)[Man(a1-2)Man(a1-3)]Man(b1-4)GlcNAc(b1-4)GlcNAc
In short: as §1

[6] = target: Man(a1-2)Man(a1-6)[Man(a1-3)]Man(a1-6)[Man(a1-2)Man(a1-2)Man(a1-3)]Man(b1-4)GlcNAc(b1-4)GlcNAc
In short: as §1

[7] = target: Neu5Ac(a2-3)Gal(b1-3)[GlcNAc(b1-6)]GalNAc
In short: as §1

[8] = target: Neu5Ac(a2-3)Gal(b1-4)GlcNAc(b1-2)Man
In short: as §1

[9] = target: Neu5Ac(a2-3)Gal(b1-4)GlcNAc(b1-2)[Neu5Ac(a2-3)Gal(b1-4)GlcNAc(b1-6)]Man(a1-6)[Neu5Ac(a2-3)Gal(b1-4)GlcNAc(b1-2)Man(a1-3)]Man(b1-4)GlcNAc(b1-4)GlcNAc
In short: as §1

[10] = target: Neu5Ac(a2-3)Gal(b1-4)GlcNAc(b1-3)Gal(b1-4)GlcNAc(b1-3)Gal(b1-4)GlcNAc
In short: as §1

[11] = target: Neu5Ac(a2-3)[GalNAc(b1-4)]Gal(b1-4)GlcNAc(b1-3)GalNAc
In short: as §1

[12] = target: Neu5Ac(a2-6)Gal(b1-4)GlcNAc(b1-2)Man
In short: as §1

[13] = target: Neu5Ac(a2-6)Gal(b1-4)GlcNAc(b1-3)Gal(b1-3)GlcNAc
In short: as §1

[14] = target: Neu5Ac(a2-8)Neu5Ac(a2-3)[Gal(b1-3)GalNAc(b1-4)]Gal(b1-4)Glc
In short: as §1

[15] = target: Neu5Ac(a2-8)Neu5Ac(a2-3)[GalNAc(b1-4)]Gal(b1-4)Glc
In short: as §1

[16] = target: Neu5Ac(a2-8)Neu5Ac(a2-8)Neu5Ac(a2-3)[GalNAc(b1-4)]Gal(b1-4)Glc
In short: as §1

[17] = target: Neu5Gc(a2-3)Gal(b1-3)[Fuc(a1-4)]GlcNAc
In short: as §1

[18] = target: Neu5Gc(a2-3)Gal(b1-4)Glc
In short: as §1

[19] = target: Neu5Gc(a2-6)Gal(b1-4)GlcNAc
In short: as §1

[20] = target: Fuc(a1-2)[Gal(a1-3)]Gal
In short: as §1

[21] = target: Fuc(a1-2)[Gal(a1-4)]Gal(b1-4)GlcNAc
In short: as §1

[22] = target: Fuc(a1-2)[GalNAc(a1-3)]Gal(b1-3)GlcNAc
In short: as §1

[23] = target: Fuc(a1-3)[Gal(b1-4)]GlcNAc(b1-4)Gal(b1-4)[Fuc(a1-3)]GlcNAc(b1-4)Gal(b1-4)[Fuc(a1-3)]GlcNAc
In short: as §1

[24] = target: Gal(a1-3)Gal(b1-4)Glc
In short: as §1

[25] = target: Gal(a1-4)Gal(b1-4)GlcNAc
In short: as §1

[26] = target: Gal(b1-3)[Fuc(a1-4)]GlcNAc
In short: as §1

[27] = target: Gal(b1-3)[GlcNAc(b1-6)]GalNAc
In short: as §1

[28] = target: GalNAc(b1-3)GalNAc
In short: as §1

[29] = target: GalNAc(b1-4)GlcNAc
In short: as §1

[30] = target: GlcNAc(b1-3)Gal
In short: as §1

[31] = target: GlcNAc(b1-3)GalNAc
In short: as §1

[32] = target: GlcNAc(b1-3)[GlcNAc(b1-6)]Gal(b1-4)GlcNAc
In short: as §1

[33] = target: Neu5Ac(a2-3)Gal(b1-4)Glc
In short: as §1

[34] = target: Neu5Ac(a2-3)Gal(b1-4)GlcNAc(b1-3)Gal(b1-4)GlcNAc
In short: as §1

[35] = target: Neu5Ac(a2-3)Gal(b1-4)GlcNAc(b1-3)Gal(b1-4)[Fuc(a1-3)]GlcNAc
In short: as §1

[36] = target: Neu5Ac(b1-6)GalNAc
In short: as §1

B1: Pbx2 (Cryptococcus neoformans) (protein)
chain: AVSPLPSSTELVFYSQKRRRRRICSTATGSLSTPDPTRMTSDPYKRVGMRFSSVPRLLITFLSLLLLVSAAPPCVRFADYDSINQMFIDGGPGTKVLLCPNRLYRLSGPIIFTAADQEIATYGYPTGSERAVLRVEGRNTATAIQGDCRRCARVSVKNLVVDGNRKKLGRMRDFQLATGLVVLGGNEGQSIQNSWIKNPRGFTAIHIREGDKLQCSGARVEKNEIGPVGEEYDPEKDGDDPEMSPLGRPLADGVSIACRDSFIRDNTFRDNTDAAIVVYCSPGTLIHANHIFAQSLSAMAGILMVDSTPFNGDYTGTVVRSNIIDAVSRTIRVGIGIGPTVWSDDTETILTGGSVIGNGLKGRYMGYGIAAAGLKQWTIKDNWDEAKHEGRKSARCFDEPVNPDPIGLLYNRPTMEDCTVQSGFADHDFQYLVCIDGLYDKTNPPKHDPAPLAHDPSPTNAQEDNTVQQDGGDSKSKSIEQPREASDIEAEPSVEKMFSTGSEMMDDVLEHSHQRMHEVIDHLSRRIDILGAASAGKGSGDSKISEVLDPAMSSHLEKLQRKIEHLEFSLRSQIETAIQLRSAIQGWDQEMALVTDWEYDILLDVRHKLELSSYPHDQPLDPRLMRGQSYLNNEAVLVDDHSHPSLEGENLRAMSDRARLNANEEA
[1]
  glycan array binding signal (z-score): 3.17
[2]
  glycan array binding signal (z-score): 1.33
[3]
  glycan array binding signal (z-score): -0.147
[4]
  glycan array binding signal (z-score): -0.104
[5]
  glycan array binding signal (z-score): -0.065
[6]
  glycan array binding signal (z-score): 0.275
[7]
  glycan array binding signal (z-score): -0.075
[8]
  glycan array binding signal (z-score): 4.34
[9]
  glycan array binding signal (z-score): 0.027
[10]
  glycan array binding signal (z-score): -0.461
[11]
  glycan array binding signal (z-score): -0.206
[12]
  glycan array binding signal (z-score): 0.729
[13]
  glycan array binding signal (z-score): -0.368
[14]
  glycan array binding signal (z-score): 0.256
[15]
  glycan array binding signal (z-score): -0.131
[16]
  glycan array binding signal (z-score): 0.212
[17]
  glycan array binding signal (z-score): -0.266
[18]
  glycan array binding signal (z-score): -0.241
[19]
  glycan array binding signal (z-score): -0.317

B2: F17bG (Escherichia coli), Q47200 (protein)
chain: MTNFYKVFLAVFILVCCNISHAVVSFIGSTENDVGPSQGSYSSTHAMDNLPFVYNTGYNIGYQNANVWRIGGGFCVGLDGKVDLPVVGSLDGQSIYGLTEEVGLLIWMGDTNYSRGTAMSGNSWENVFSGWCVGNYLSTQGLSVHVRPVILKRNSSAQYSVQKTSIGSIRMRPYNGSSAGSVQTTVNFSLNPFTLNDTVTSCRLLTPSAVNVSLAAISAGQLPSSGDEVVAGTTSLKLQCDAGVTVWATLTDATTPSNRSDILTLTGASTATGVGLRIYKNTDSTPLKFGPDSPVKGNENQWQLSTGTETSPSVRLYVKYVNTGEGINPGTVNGISTFTFSYQ
[20]
  glycan array binding signal (z-score): -0.551
[21]
  glycan array binding signal (z-score): -0.657
[22]
  glycan array binding signal (z-score): -0.567
[23]
  glycan array binding signal (z-score): -0.507
[24]
  glycan array binding signal (z-score): -0.565
[25]
  glycan array binding signal (z-score): -0.527
[26]
  glycan array binding signal (z-score): -0.578
[27]
  glycan array binding signal (z-score): 1.08
[28]
  glycan array binding signal (z-score): 4.47
[29]
  glycan array binding signal (z-score): -0.391
[30]
  glycan array binding signal (z-score): 4.21
[31]
  glycan array binding signal (z-score): 3.86
[32]
  glycan array binding signal (z-score): 5.83
[33]
  glycan array binding signal (z-score): -0.498
[34]
  glycan array binding signal (z-score): 0.462
[35]
  glycan array binding signal (z-score): 0.05
[36]
  glycan array binding signal (z-score): -0.298
